# High-throughput results (PubChem BioAssay)
# Lassa entry: blocks Lassa virus binding or cell entry. Lassa virus pseudotyped entry inhibition, cell-based qHTS. 18,000 tested, 4.1% active. AID 720533. Potency, µM (titrated, usually from 49.2 µM), for inactives: top-dose activity change, negative = inhibition, most hits filed as inhibitors
# Marburg entry: blocks Marburg virus binding or cell entry. Marburg virus pseudotype entry/binding inhibition, cell-based. Potency, µM (top dose mostly 49.2 µM), for inactives: at the top dose activity change, negative = inhibition, usual class: inhibitors. 18,000 tested, 6.5% active. AID 720532
# Active calls of the source: *; ? = inconclusive; nt = not tested or not shown; ! = not confirmed by another sample; [ ] = remark or other dose. A selection: hits, their analogues and other compounds. The true share with any hit is near 8.6%. The call rests on the fitted dose curve; tested in HEK293 cells. On the % scale 0 is the no-effect control and ±100 the full control effect; potency means the concentration at half of the fitted maximal effect.
SMILES,Lassa entry,Marburg entry
O=c1[nH]cnc2c1ncn2C1OC(CO)C(O)C1O (stereo unspecified),2%,9%
c1csc(C2(N3CCCCC3)CCCCC2)c1,-2%,-10%
Nc1ncc(-c2cccc(S(N)(=O)=O)c2)c2scc(-c3ccc(F)c(Cl)c3)c12,?,3.1µM*
CCC1=CC2CN3CCc4c([nH]c5ccccc45)[C@@](C(=O)OC)(C2)[C@@H]13,?,7.9µM*
COC(=O)[C@H]1O[C@@H](c2c(OC)c(OC)c(C)c(OC)c2OC)[C@H](C)[C@@H](O)[C@@H]1C,2%[8.59 µM],6%[8.59 µM]
OCCN1CCN(CC/C=C2/c3ccccc3Sc3ccc(C(F)(F)F)cc32)CC1,13µM*,5.6µM*
O=C1N(Cc2ccc(Br)cc2)c2cccc(Br)c2[C@@]12O[C@H](COc1ccccc1)CC1=CCCC12 (stereo partly specified),-18%[8.59 µM],11%[8.59 µM]
O=C(C1CCCCC1)N1C[C@H](O)[C@H](n2cc(C3CC3)nn2)C[C@@H]1c1ccc(Cl)cc1,-19%,-36%
C[C@@H]1CC[C@H]2C(=O)N(Cc3ccccc3)C[C@H](O)CN2[C@@H]1c1ccc(Br)cc1,-1%[8.59 µM],3%[8.59 µM]
O=C1C2=C(C(=O)c3ccccc31)[C@H]1O[C@](CCCCN3C(=O)c4ccccc4C3=O)(Cc3ccccc31)O2,-6%[8.59 µM],41%[8.59 µM]
CC1=C(/C=C/C(C)=C/C=C/C(C)=C/C=C/C=C(C)/C=C/C=C(C)/C=C/C2=C(C)C[C@@H](O)CC2(C)C)C(C)(C)C[C@H](O)C1,28µM*,9%
CCCCCCN1C[C@@H](n2cc(C3CC3)nn2)[C@H](O)C[C@H]1c1ccc(C)cc1,nt,-33%
C[C@@H]1CC2CCCC2[C@]2(O1)C(=O)Nc1ccccc12 (stereo partly specified),26%[8.59 µM],-4%[8.59 µM]
CC1(C)CN(CCc2ccccc2)C(=O)[C@@H]1CC(=O)Nc1ccc(Br)cc1,-5%,-5%
Cc1ccc(C(=O)Nc2ccc(S(=O)(=O)O)c3cc(S(=O)(=O)O)cc(S(=O)(=O)O)c23)cc1NC(=O)c1cccc(NC(=O)Nc2cccc(C(=O)Nc3cc(C(=O)Nc4ccc(S(=O)(=O)O)c5cc(S(=O)(=O)O)cc(S(=O)(=O)O)c45)ccc3C)c2)c1,-23%,3.1µM*!
COC(=O)C1C[C@@]23C(=NN=C(SC)C2N(C)c2ccc(OC)cc23)N1C(C)=O (stereo partly specified),nt,-33%[8.59 µM]
CCN1C(=S)NC(c2ccccc2)C(C(=O)OC)=C1C (stereo unspecified),6%[8.59 µM],-2%[8.59 µM]
CC=C(C)[C@H](O)C[Si](C)(C)c1ccccc1,-27%[8.59 µM],-3%[8.59 µM]
COC(=O)c1ccc(CN2C(=O)[C@@]3(CC(C)=CC[C@@H](C)O3)c3ccccc32)cc1,7%[8.59 µM],-29%[8.59 µM]
CC(N)C(O)c1ccc(O)c(O)c1 (stereo unspecified),-8%,11µM*!
COC(=O)c1c(C)cc(OC(=O)c2c(C)cc(O)c(C=O)c2O)c(C)c1O,7.9µM*,?
Oc1ccc2c3c1O[C@H]1c4oc5ccccc5c4C[C@]4(O)[C@H](C2)N(CC2CC2)CC[C@@]314,28µM*,28µM*
CCCN(C/C=C/I)C1CCc2cccc(O)c2C1 (stereo unspecified),8%,?
CC(CN(C)C)CN1c2ccccc2Sc2ccc(C(F)(F)F)cc21 (stereo unspecified),32µM*,10µM*
OC1(c2ccc(Cl)c(C(F)(F)F)c2)CCN(CCCC(c2ccc(F)cc2)c2ccc(F)cc2)CC1,11µM*,2.8µM*
SMILES,Lassa entry,Marburg entry
O=C(CCN1CCN(CCO)CC1)N1c2ccccc2Sc2ccc(C(F)(F)F)cc21,-15%,?
C/C=C/c1ccc(OC)cc1,-3%,16%
C=C1Cc2c(Cl)cc3[nH]c4c5c3c2[C@@]2(O)[C@@H]1C[C@@H]2C(C)(C)O[C@H]5[C@@H]1CC[C@@]2(O)[C@@]35O[C@@H]3[C@@H](O)[C@@H](C(=O)O)O[C@H]5CC[C@]2(C)[C@@]41C,28µM*,?
c1cc(CN2CCCCC2)cc(OCCCNc2nc3ccccc3s2)c1,?,16µM*
OC(C#CCN1CCCC1)(c1ccccc1)c1ccccc1,-4%,-10%
CCOC(=O)CN1C(=O)NC(c2cccc(C(F)(F)F)c2)C(C(C)=O)=C1C (stereo unspecified),7%[8.59 µM],31%[8.59 µM]
COc1ccc(O[C@H]2C=C[C@@H](c3ccccc3)O[C@H]2CON=C(C)CCN2CCCCc3nc(C)c(C)cc32)cc1,24%[8.59 µM],50%[8.59 µM]
C[C@H](N)[C@H](O)c1ccc(O)c(O)c1,?,5µM*
Nc1ccn(C2OC(CO)C(O)C2O)c(=O)n1 (stereo unspecified),1.3µM*!,1µM*!
COc1cccc([C@H]2Oc3ccc(OC)cc3C(=NOC[C@@H](O)COCc3ccco3)[C@H]2O)c1,10%[8.59 µM],?
C[C@@H](NS(=O)(=O)c1ccc(Br)cc1F)[C@H](O)c1ccccc1,12%,20%
COC(=O)C1=C(C)NC(C)=C(C(=O)NCCCN2CCC(c3ccccc3)(c3ccccc3)CC2)C1c1ccc([N+](=O)[O-])cc1 (stereo unspecified),?,3.2µM*
Cn1cc(C(=O)C(=O)N[C@H]2CN3CCC2CC3)c2ccccc21,?,28µM*!
COc1cc2c(cc1CC=C(C)C)C(=O)C[C@@H](c1ccc(O)cc1)O2,8.9µM*,?
CCC(=O)O[C@](Cc1ccccc1)(c1ccccc1)[C@H](C)CN(C)C,-13%,28µM*
O=C(NCCN1CCOCC1)c1cnn(-c2nccc(-c3cc4ccccc4o3)n2)c1C1CC1,-13%,-25%
